PubChem BioAssay (Tox21)
Results filed as inconclusive are left out. The source made the active and inactive calls. Unless noted, calls come from the whole dose curve; as a rule, active = well fitted curve in the direction sought with a large enough effect in the repeat runs; inconclusive = weak or mixed curves; inactive = no such curve, though single readings can be large; an effect the other way counts as inactive or inconclusive.

Columns and labels:
[1] = molecular target: Nuclear receptor subfamily 1 group I member 3 (Homo sapiens) (UniProt Q14994); test: qHTS assay to identify small molecule antagonists of the constitutive androstane receptor (CAR) signaling pathway (AID 1224838);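 note: HepG2 cells stably expressing hCAR with CYP2B6 luciferase reporter stimulated by CITCO; nearly all actives have a fitted effect of over 40% in size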; note: potency is the fitted concentration of half-maximal effect
Chain of Nuclear receptor subfamily 1 group I member 3 (Homo sapiens) (Q14994 whole entry, looked up): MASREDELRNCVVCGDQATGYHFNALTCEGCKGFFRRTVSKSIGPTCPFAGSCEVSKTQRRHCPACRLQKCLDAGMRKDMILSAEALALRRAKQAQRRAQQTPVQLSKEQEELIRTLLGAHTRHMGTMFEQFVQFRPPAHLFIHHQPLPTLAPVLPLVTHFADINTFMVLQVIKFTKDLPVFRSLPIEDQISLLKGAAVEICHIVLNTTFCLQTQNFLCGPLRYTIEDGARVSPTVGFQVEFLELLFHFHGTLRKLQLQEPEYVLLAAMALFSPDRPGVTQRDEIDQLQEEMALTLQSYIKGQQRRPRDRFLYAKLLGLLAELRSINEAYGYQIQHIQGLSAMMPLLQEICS
In short: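 Luminescence from a CYP2B6-2.2kb promoter reporter in hCAR-expressing HepG2 cells reflects CAR signaling. Cells received compounds at 15 concentrations and 50 nM CITCO (final), then incubated 24 h at 37 C/5% CO2.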

[2] = A CellTox Green Cytotoxicity Assay to monitor cytotoxicity in HEK293 cells - 0 hour (AID 1224869); note: nearly all actives have a fitted effect of over 50% in size; note: potency is the fitted concentration of half-maximal effect
In short: (§1)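 Dead-cell fluorescence measured kinetically: asymmetric cyanine dye, HEK293, 600 cells/well, 5 h settle, 23 nL cpd/DMSO, 37 C, reads 0–40 h every 8 h.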

[3] = qHTS RealTime-Glo MT Cell Viability Assay in HepG2 cells - 40 hour (AID 1224870); note: nearly all actives have a fitted effect of over 50% in size; note: potency is the fitted concentration of half-maximal effect
In short: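 HepG2 cells mixed with RealTime-Glo MT reagents (NanoLuc plus cell-permeant prosubstrate) were seeded at 600 cells/well, incubated 5 h at 37 C/5% CO2, then pinned with compounds in DMSO; nonlytic luminescence tracked viability during 40 h treatment.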

[4] = A CellTox Green Cytotoxicity Assay to monitor cytotoxicity in HEK293 cells - 40 hour (AID 1224871); note: nearly all actives have a fitted effect of over 45% in size; note: potency is the fitted concentration of half-maximal effect
In short: as §1

[5] = qHTS RealTime-Glo MT Cell Viability Assay in HEK293 cells - 40 hour (AID 1224874); conditions: RealTime-Glo luminescence; max response: hits give low values; note: nearly all actives have a fitted effect of over 50% in size; note: potency is the fitted concentration of half-maximal effect
In short: (§2)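 600 HEK293 cells per well, dispensed already mixed with RealTime-Glo MT reagents. Compound dosing came 5 h later. The same wells were read for luminescence at 0, 8, 16, 24, 32 and 40 h of exposure at 37 C.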

[6] = A CellTox Green Cytotoxicity Assay to monitor cytotoxicity in HepG2 cells - 16 hour (AID 1224876); note: nearly all actives have a fitted effect of over 45% in size; note: potency is the fitted concentration of half-maximal effect
In short: (§3)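 First, HepG2 cells (600/well) mixed with reagent were plated; second, after 5 h at 37 C they received compounds via pintool; third, fluorescence was measured at 0 h through 40 h at 8 h intervals.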

[7] = qHTS RealTime-Glo MT Cell Viability Assay in HepG2 cells - 32 hour (AID 1224877); note: nearly all actives have a fitted effect of over 55% in size; note: potency is the fitted concentration of half-maximal effect
In short: (§4)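 HepG2 cells (600/well) were dispensed with RealTime-Glo reagents, incubated 5 h at 37 °C, then treated with compounds in DMSO for up to 40 h. Nonlytic NanoLuc luminescence reflecting viable cells was read at each stated time point.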

[8] = qHTS RealTime-Glo MT Cell Viability Assay in HEK293 cells - 0 hour (AID 1224880); note: top concentration of the series differs between compounds; nearly all actives have a fitted effect of over 45% in size
In short: as §2

[9] = A CellTox Green Cytotoxicity Assay to monitor cytotoxicity in HEK293 cells - 16 hour (AID 1224888); note: nearly all actives have a fitted effect of over 35% in size; note: potency is the fitted concentration of half-maximal effect
In short: as §1

[10] = qHTS RealTime-Glo MT Cell Viability Assay in HepG2 cells - 0 hour (AID 1224889); note: nearly all actives have a fitted effect of over 50% in size
In short: as §4

[11] = A CellTox Green Cytotoxicity Assay to monitor cytotoxicity in HepG2 cells - 8 hour (AID 1224890); note: nearly all actives have a fitted effect of over 45% in size; note: potency is the fitted concentration of half-maximal effect
In short: as §3

[12] = qHTS assay to identify small molecule antagonists of the estrogen receptor alpha (ER-alpha) signaling pathway using the BG1 cell line in the presence of 0.1 nM 17-beta-estradiol - cell viability counter screen (AID 1259241); note: nearly all actives have a fitted effect of over 40% in size
In short: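 Live-cell protease activity (CellTiter-Fluor fluorescence, 30 min) was read in the same wells after VM7Luc4E2 cells had been exposed to compounds with 0.1 nM 17beta-estradiol for 22 hr at 37C.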

[13] = qHTS assay to identify small molecule HDAC inhibitors - cell viability counter screen (AID 1259365)
In short: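 HCT-116 (wild type), 1,500 cells/well, overnight 37C/5% CO2; compound in DMSO 2hr; CellTiter-Glo 30min RT; luminescence read.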

[14] = molecular target: Estrogen receptor (Homo sapiens) (UniProt P03372); test: qHTS assay to identify small molecule agonists of the estrogen receptor alpha (ER-alpha) signaling pathway in the presence of an antagonist (AID 1259383; calls by dose curve; note: top concentration of the series differs between compounds; nearly all actives have a fitted effect of over 15% in size)
Chain of Estrogen receptor (Homo sapiens) (P03372 whole entry, looked up): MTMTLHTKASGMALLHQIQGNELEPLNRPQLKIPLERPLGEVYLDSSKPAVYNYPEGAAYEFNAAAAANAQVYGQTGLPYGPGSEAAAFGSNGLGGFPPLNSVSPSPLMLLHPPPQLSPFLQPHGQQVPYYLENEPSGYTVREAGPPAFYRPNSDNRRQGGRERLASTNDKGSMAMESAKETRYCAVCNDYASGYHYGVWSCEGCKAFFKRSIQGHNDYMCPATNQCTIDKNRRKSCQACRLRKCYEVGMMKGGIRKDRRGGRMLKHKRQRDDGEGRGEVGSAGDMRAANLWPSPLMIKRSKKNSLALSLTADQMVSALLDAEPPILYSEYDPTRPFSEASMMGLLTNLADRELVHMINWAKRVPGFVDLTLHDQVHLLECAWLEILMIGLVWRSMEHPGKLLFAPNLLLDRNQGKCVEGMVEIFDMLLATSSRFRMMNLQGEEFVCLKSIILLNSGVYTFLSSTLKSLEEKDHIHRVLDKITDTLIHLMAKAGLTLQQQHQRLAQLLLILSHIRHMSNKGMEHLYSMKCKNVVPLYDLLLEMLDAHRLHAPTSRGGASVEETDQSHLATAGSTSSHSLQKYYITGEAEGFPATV
In short: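 Readout was ERE-driven luciferase luminescence in VM7Luc4E2 cells, which express full-length ER-alpha endogenously. Compounds were tested at 15 concentrations for 22hr alongside 10.0nM ICI-182,780 (final concentration).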

[15] = qHTS assay to identify small molecule agonists or antagonists of the thyroid stimulating hormone receptor (TSHR) signaling pathway - wild type cell line counter screen (AID 1259384; calls by dose curve)
In short: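 Wild-type HEK293 cells were plated 18 h at 37 C/5% CO2, pin-dosed with compound plus Ro20-1724 medium, held 30 min at room temperature, then given cAMP-d2 and anti-cAMP-cryptate; fluorescence was read after 1 h. Fifteen concentrations, triplicate.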

[16] = qHTS assay to identify small molecule agonists of the TGF-beta/Smad signaling pathway (AID 1346859; active = well fitted activation curve with a large enough effect in the signal ratio in the repeat runs, not every such curve was filed as active; the % refers to the signal ratio; note: series mostly up to about 77 µM)
In short: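 Read-out: fluorescence at 460 and 530 nm (405 nm excitation) after a 2 hr room-temperature incubation with beta-lactamase FRET substrate. SBE-bla HEK 293T cells had been treated with test compounds for 5 hr at 37 C.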

[17] = molecular target: Cytochrome P450 1A2 (Homo sapiens) (UniProt P05177); test: Cytochrome P450 Family 1 Subfamily A Member 2 (CYP1A2) small molecule antagonists: luciferase reporter qHTS assay (AID 1671199); note: nearly all actives have a fitted effect of over 50% in size; note: potency is the fitted concentration of half-maximal effect
Chain of Cytochrome P450 1A2 (Homo sapiens) (P05177 whole entry, looked up): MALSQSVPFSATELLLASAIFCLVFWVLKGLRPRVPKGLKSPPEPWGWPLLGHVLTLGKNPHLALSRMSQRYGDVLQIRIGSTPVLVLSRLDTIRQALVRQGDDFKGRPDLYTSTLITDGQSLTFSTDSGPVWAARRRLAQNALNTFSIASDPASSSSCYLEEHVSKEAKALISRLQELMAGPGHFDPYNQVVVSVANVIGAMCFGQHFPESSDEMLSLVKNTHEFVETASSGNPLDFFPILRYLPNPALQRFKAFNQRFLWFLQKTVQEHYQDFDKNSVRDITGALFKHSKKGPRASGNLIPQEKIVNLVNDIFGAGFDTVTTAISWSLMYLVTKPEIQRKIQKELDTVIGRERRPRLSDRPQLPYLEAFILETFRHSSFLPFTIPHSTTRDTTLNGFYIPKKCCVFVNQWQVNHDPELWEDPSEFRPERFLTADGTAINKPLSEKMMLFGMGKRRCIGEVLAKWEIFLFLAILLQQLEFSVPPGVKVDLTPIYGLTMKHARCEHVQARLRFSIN
In short: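 Steps: enzyme-substrate mix dispensed; test compounds and furafylline control pinned in; 10 min room temperature; NADPH regeneration solution added, 1 h; reaction stopped with luciferin detection reagent; luminescence read after 20 min.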

[18] = molecular target: Voltage-gated inwardly rectifying potassium channel KCNH2 (Homo sapiens) (UniProt Q12809); test: Human Ether-a-go-go-Related Gene (hERG) channel small molecule antagonists: fluorescence cell-based qHTS assay (AID 1671200); note: nearly all actives have a fitted effect of over 50% in size; note: potency is the fitted concentration of half-maximal effect
Chain of Voltage-gated inwardly rectifying potassium channel KCNH2 (Homo sapiens) (Q12809 whole entry, looked up): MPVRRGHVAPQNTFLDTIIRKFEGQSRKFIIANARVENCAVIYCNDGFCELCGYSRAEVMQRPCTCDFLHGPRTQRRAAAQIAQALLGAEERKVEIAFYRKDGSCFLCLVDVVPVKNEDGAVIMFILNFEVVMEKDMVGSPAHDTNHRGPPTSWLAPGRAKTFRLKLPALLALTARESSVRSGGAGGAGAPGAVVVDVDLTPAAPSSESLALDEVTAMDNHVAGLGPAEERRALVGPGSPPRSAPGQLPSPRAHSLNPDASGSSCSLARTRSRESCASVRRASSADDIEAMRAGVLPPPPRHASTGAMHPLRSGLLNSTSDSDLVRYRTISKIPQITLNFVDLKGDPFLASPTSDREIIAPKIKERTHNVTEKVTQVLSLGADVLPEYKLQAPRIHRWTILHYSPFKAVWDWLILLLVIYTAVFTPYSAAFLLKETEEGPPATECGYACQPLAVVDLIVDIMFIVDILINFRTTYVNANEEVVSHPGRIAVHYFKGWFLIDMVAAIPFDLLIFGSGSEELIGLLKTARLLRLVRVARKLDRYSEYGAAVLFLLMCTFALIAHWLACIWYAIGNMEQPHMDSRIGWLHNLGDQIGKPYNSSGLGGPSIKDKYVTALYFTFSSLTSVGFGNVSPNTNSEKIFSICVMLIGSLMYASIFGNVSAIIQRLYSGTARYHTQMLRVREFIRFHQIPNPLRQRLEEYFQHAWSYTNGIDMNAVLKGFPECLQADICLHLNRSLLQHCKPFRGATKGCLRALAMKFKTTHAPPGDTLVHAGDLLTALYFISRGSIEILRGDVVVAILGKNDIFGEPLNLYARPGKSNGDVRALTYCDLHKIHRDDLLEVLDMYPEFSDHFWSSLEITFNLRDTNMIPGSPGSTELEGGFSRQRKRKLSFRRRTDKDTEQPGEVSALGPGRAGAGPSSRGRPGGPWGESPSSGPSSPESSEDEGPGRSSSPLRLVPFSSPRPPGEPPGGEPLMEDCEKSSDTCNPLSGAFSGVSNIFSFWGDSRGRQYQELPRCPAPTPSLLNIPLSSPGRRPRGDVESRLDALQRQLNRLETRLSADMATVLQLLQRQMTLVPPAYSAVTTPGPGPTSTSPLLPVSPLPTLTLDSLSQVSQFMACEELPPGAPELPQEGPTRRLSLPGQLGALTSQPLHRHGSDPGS
In short: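 Read-out: thallium influx as a surrogate for potassium, tracked as fluorescence (480 nm ex/540 nm em) every second for 2 min after Stimulus Buffer addition in dye-loaded hERG-U2OS cells.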

[19] = qHTS assay to identify small molecule agonists of the sonic hedgehog signaling (Shh) pathway - cell viability counter screen (AID 1259366); note: nearly all actives have a fitted effect of over 50% in size; note: potency is the fitted concentration of half-maximal effect
In short: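 CellTiter-Fluor fluorescence read-out, 1 hr at 37C, added after 23hr compound exposure. Cells: 3T3 Gli1-Luc, an NIH/3T3 clone with stably integrated Gli1-Luc reporter, plated 4hr before compound.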

[20] = qHTS assay for small molecule agonists of the p53 signaling pathway (AID 651631; calls by dose curve; note: nearly all actives have a fitted effect of over 15% in size; note: potency is the fitted concentration of half-maximal effect)
In short: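 p53RE-bla HCT-116 cells; compounds 16 h, 37 °C; LiveBLAzer B/G FRET substrate 2 h RT; fluorescence intensity read-out, qHTS format.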
% is set by controls: 0 for no effect and ±100 for the full control effect.

N#Cc1cc([N+](=O)[O-])ccc1N
active: Potency [17] 35.6 µM
inactive: Potency [1] | Potency [2] | Potency [3] | Potency [4] | max response [5] -6.49% | Potency [6] | Potency [7] | outcome [8] | Potency [9] | Potency [10] | Potency [11] | Potency [12] | outcome [13] | outcome [14] | outcome [15] | outcome [16] | Potency [18]

CO/C=C(/C(=O)OC)c1ccccc1Oc1cc(Oc2ccccc2C#N)ncn1
active: Potency [4] 4.9 µM | Potency [5] 33.8 µM | Potency [17] 41.4 µM
inactive: Potency [1] | Potency [2] | Potency [3] | Potency [6] | Potency [9] | Potency [11] | outcome [13] | outcome [14] | outcome [15] | Potency [18]

O=C(Nc1ccccc1-c1ccc(Cl)cc1)c1cccnc1Cl
inactive: Potency [1] | Potency [3] | Potency [7] | outcome [8] | Potency [12] | outcome [13] | Potency [19] | outcome [14] | outcome [15] | outcome [16] | Potency [18]
active: Potency [2] 46.3 µM | Potency [6] 41.2 µM | Potency [11] 41.2 µM | Potency [17] 8.42 µM

Nc1ccc(Cl)cc1[N+](=O)[O-]
inactive: Potency [20] | Potency [1]

Cc1cc(C)c(C(=O)P(=O)(c2ccccc2)c2ccccc2)c(C)c1
active: Potency [5] 38.9 µM | Potency [19] 61.1 µM | Potency [18] 19.5 µM
inactive: Potency [1] | Potency [2] | Potency [3] | Potency [7] | Potency [9] | Potency [11] | Potency [12] | outcome [13] | outcome [14] | outcome [15] | outcome [16] | Potency [17]

CC(c1ccccc1)(c1ccc(O)cc1)c1ccc(O)cc1
active: Potency [5] 43.6 µM | Potency [19] 68.6 µM
inactive: Potency [2] | Potency [3] | Potency [7] | Potency [10] | Potency [12] | outcome [13] | outcome [14] | outcome [15] | outcome [16] | Potency [17] | Potency [18]

OC(Cc1ccccc1Cl)(Cn1[nH]cnc1=S)C1(Cl)CC1 (stereo unspecified)
inactive: Potency [1] | Potency [2] | Potency [3] | Potency [4] | Potency [6] | Potency [7] | Potency [9] | Potency [10] | Potency [11] | Potency [12] | outcome [13] | Potency [19] | outcome [14] | outcome [15] | outcome [16] | Potency [18]

O=C1OC(=O)c2c(Cl)c(Cl)c(Cl)c(Cl)c21
inactive: Potency [20] | Potency [1]

c1ccc2c(c1)Sc1ccccc1N2CC1CN2CCC1CC2 (stereo unspecified)
inactive: Potency [2] | Potency [12] | outcome [13] | outcome [15] | outcome [16] | Potency [17]
active: Potency [3] 21.3 µM | Potency [4] 26.8 µM | Potency [5] 23.9 µM | Potency [6] 23.9 µM | Potency [7] 23.9 µM | Potency [19] 11.9 µM | Potency [18] 5.35 µM

O=C1C(I)=CC(=C(c2cc(I)c(O)c(I)c2)c2ccccc2C(=O)O)C=C1I
inactive: Potency [1] | Potency [2] | Potency [3] | Potency [4] | max response [5] -8.4% | Potency [6] | Potency [7] | outcome [8] | Potency [9] | Potency [10] | Potency [11] | Potency [12] | outcome [13] | Potency [19] | outcome [14] | outcome [15] | outcome [16] | Potency [17] | Potency [18]

Cc1nnc2n1-c1sc(CCc3ccc(CC(C)C)cc3)cc1C(c1ccccc1Cl)=NC2C (stereo unspecified)
inactive: Potency [1] | Potency [2] | Potency [6] | Potency [9] | Potency [10] | Potency [11] | Potency [12] | outcome [13] | outcome [14] | outcome [15] | Potency [17]
active: Potency [4] 23.9 µM | Potency [5] 9.52 µM | Potency [18] 15.1 µM

Cc1ccc(N(SC(F)(Cl)Cl)S(=O)(=O)N(C)C)cc1
active: Potency [20] 6.11 µM | Potency [1] 27.3 µM | Potency [3] 9.77 µM | Potency [4] 4.9 µM | Potency [5] 5.49 µM | Potency [6] 17.4 µM | Potency [7] 9.77 µM | Potency [9] 24.5 µM | Potency [19] 4.86 µM | Potency [17] 22.4 µM | Potency [18] 21.9 µM
inactive: Potency [2] | outcome [8] | Potency [10] | Potency [11] | Potency [12] | outcome [15] | outcome [16]

ClC1=C(Cl)[C@]2(Cl)[C@@H]3[C@@H](Cl)[C@H]4O[C@H]4[C@@H]3C1(Cl)C2(Cl)Cl
active: Potency [4] 54.9 µM | Potency [18] 54.9 µM
inactive: Potency [1] | Potency [2] | outcome [8] | Potency [10] | Potency [12] | outcome [13] | Potency [19] | outcome [14] | outcome [16] | Potency [17]

COc1ccc(C(c2ccc(OC)cc2)C(Cl)(Cl)Cl)cc1
active: Potency [20] 30.6 µM | Potency [5] 52.6 µM | Potency [17] 25 µM
inactive: Potency [1] | Potency [2] | Potency [3] | Potency [4] | Potency [6] | outcome [8] | Potency [9] | Potency [10] | Potency [11] | Potency [12] | outcome [13] | Potency [19] | outcome [14] | outcome [15] | outcome [16]

OCC(c1ccc(Cl)cc1)c1ccc(Cl)cc1
inactive: Potency [2] | outcome [8] | Potency [10] | Potency [12] | outcome [13] | outcome [14] | outcome [15] | outcome [16]
active: Potency [4] 43.6 µM | Potency [5] 38.9 µM | Potency [6] 43.6 µM | Potency [9] 24.5 µM | Potency [11] 49 µM | Potency [17] 35.6 µM | Potency [18] 43.6 µM

CC1COC(Cn2cncn2)(c2ccc(Oc3ccc(Cl)cc3)cc2Cl)O1 (stereo unspecified)
active: Potency [4] 49 µM | Potency [5] 17.4 µM | Potency [17] 25.2 µM | Potency [18] 21.9 µM
inactive: Potency [2] | Potency [6] | outcome [8] | Potency [9] | Potency [11] | Potency [12] | outcome [13] | Potency [19] | outcome [14] | outcome [15] | outcome [16]

CCCCC(CC)COC(=O)CCCCC(=O)OCC(CC)CCCC (stereo unspecified)
inactive: Potency [20]

CCCCC(CC)COC(=O)c1ccc(C(=O)OCC(CC)CCCC)cc1 (stereo unspecified)
inactive: Potency [20]

C=CCOC(=O)c1ccccc1C(=O)OCC=C
inactive: Potency [20]

CCc1cccc(CC)c1N
inactive: Potency [20]

Nc1cccc(C(F)(F)F)c1
inactive: Potency [20]

C=CC(=O)OCCCC
inactive: Potency [20]

Nc1ccc(Cl)cc1Cl
inactive: Potency [20]

c1ccncc1
inactive: Potency [20]

C=CC(=O)OCCCCCCCC(C)C
inactive: Potency [20]

Brc1c2ccccc2cc2ccccc12
active: Potency [20] 61.8 µM

Clc1ccccc1-c1ccccc1Cl
inactive: Potency [2] | Potency [3] | Potency [6] | Potency [7] | outcome [8] | Potency [10] | Potency [11] | Potency [12] | outcome [13] | Potency [19] | outcome [16] | Potency [17]
active: Potency [4] 31.4 µM | Potency [9] 35.2 µM | Potency [18] 27.9 µM

Oc1c(Cl)ccc(Cl)c1Cl
inactive: Potency [1]

CC(CCl)OP(=O)(OC(C)CCl)OC(C)CCl (stereo unspecified)
inactive: Potency [20]

COc1ccccc1[N+](=O)[O-]
inactive: Potency [20]

CC(C)(C)OCC1CO1 (stereo unspecified)
inactive: Potency [20]

c1cc(OCC2CO2)cc(OCC2CO2)c1 (stereo unspecified)
active: Potency [20] 21.5 µM

CCc1cccc(C)c1N
inactive: Potency [20]

Cc1cccc([N+](=O)[O-])c1C
inactive: Potency [20]

C[C@@]12C(=O)OC(=O)[C@]1(C)C1CCC2O1
active: Potency [20] 1.6 µM
